A selection: hits, their analogues and other compounds. The true share with any hit is near 2.2%.
KLF5 inhibitor: kruppel-like factor 5 inhibition; DLD-1 KLF5 promoter-luciferase reporter, luminescence; inhibition, % at 5 µM; hit rate 0.23% among 290,000; AID 1700;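 active means inhibition above a per-plate limit of that plate's mean compound inhibition plus 3 SD, cut at about 60% in these data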;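 further: higher means less KLF5 promoter-driven luciferase light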
APP transl inh: APP translation inhibition; SH-SY5Y APP 5'UTR-luciferase reporter, luminescence; inhibition, % at 2 µM; hit rate 0.82% among 190,000;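 active means inhibition above a set limit, derived from the sample mean plus 3 SD, cut at about 45% in these data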
BaF3 tox: counter-screen for JAK2V617F inhibitors: parental Ba/F3 viability inhibitors; inhibition, % at 5.6 µM; hit rate 1.1% among 220,000; CellTiter-Glo ATP luminescence;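 active means inhibition above a per-campaign cutoff, the mean inhibition of all tested compounds plus 3 SD, cut at about 27% in these data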
Ba/F3 V617F tox: reduce viability of Ba/F3 cells dependent on JAK2V617F; Ba/F3 EpoR-JAK2V617F viability, ATP luminescence; inhibition, % at 5.6 µM; hit rate 1.1% among 220,000; AID 1446;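 active means inhibition above the campaign mean plus 3 SD over all tested compounds, cut at about 24% in these data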;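 further: cytokine-independent growth of Ba/F3 cells driven by EpoR plus mutant JAK2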
IEC-6 tox: counter-screen for KLF5 inhibitors: cytotoxicity in IEC-6 cells; IEC-6 cytotoxicity, luminescence viability; inhibition, % at 5 µM; hit rate 0.78% among 290,000
aSyn 5UTR inh: MLPCN primary screen, SNCA 5' untranslated region; alpha-synuclein 5'UTR reporter, inhibitor activity; inhibition, % (tested at 7.5 µM); hit rate 0.82% among 300,000; in the data active means inhibition above about 60%;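 further: H4 neuroglioblastoma cells stably carrying SNCA 5'UTR luciferase fusion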
IEC-6 cytotox cf: confirmation of cytotoxic compounds in rat IEC-6 intestinal epithelial cells; inhibition, % at 5 µM; AID 1907; shares compounds with IEC-6 tox; hit rate 63% among 1,900; IEC-6 rat intestinal epithelial viability, luminescence
Large screens that a line does not name were inactive (follow-up assays come after a bar, where shown). Unless noted, no stated cut-off is given here; in the data, active means inhibition above about 22%; inactive means the rest.

Cc1ccc(S(=O)(=O)Nc2ccc3c4c(cccc24)CC3)c(C)c1	IEC-6 tox 26 | IEC-6 cytotox cf 39
COc1cc(C(=O)NCCOc2ccccc2)cc(OC)c1OC	none (no result: APP transl inh, BaF3 tox, Ba/F3 V617F tox)
COCn1c(-c2ccc(OC)cc2)nc2ccccc21	none
COc1ccc(CCN2C(=O)c3ccccc3NC2c2cc(Cl)c(O)c(OC)c2)cc1 (stereo unspecified)	IEC-6 tox 54 (no result: APP transl inh, BaF3 tox, Ba/F3 V617F tox) | IEC-6 cytotox cf inactive
Cc1cccc(C)c1OCC(O)CNC(C)c1ccccc1 (stereo unspecified)	IEC-6 tox 39 (no result: APP transl inh, BaF3 tox, Ba/F3 V617F tox) | IEC-6 cytotox cf inactive
COc1ccc(-c2nn(-c3ccccc3)cc2/C=N/O)cc1OC	IEC-6 tox 27 (no result: APP transl inh, BaF3 tox, Ba/F3 V617F tox) | IEC-6 cytotox cf inactive
Cc1ccc(NC(=O)Cn2c(=O)cnc3ccccc32)cc1S(=O)(=O)N(C)C	IEC-6 tox 25 | IEC-6 cytotox cf inactive
O=C1C(=O)N(C/C=C/c2ccccc2)c2ccccc21	IEC-6 tox 89 (no result: APP transl inh, BaF3 tox, Ba/F3 V617F tox) | IEC-6 cytotox cf 65
CC(C)CNS(=O)(=O)c1ccc(CCC(=O)NCc2ccco2)cc1	none
O=C(CN1CCOCC1)Nc1ncc(Cc2ccccc2Cl)s1	none
O=C(N/N=C/c1cccc(O)c1)c1ccc2c(c1)OCCO2	none (no result: APP transl inh, BaF3 tox, Ba/F3 V617F tox)
COc1ccc(C(=O)c2ccc(N(C)C)cc2)c(OC)c1	APP transl inh 78, BaF3 tox 52, Ba/F3 V617F tox 50, IEC-6 tox 54 | IEC-6 cytotox cf 53
CCn1cc2nc(SCC(=O)Nc3ccc(OC)cc3OC)n(Cc3ccc(OC)cc3)c(=O)c2n1	IEC-6 tox 62 (no result: APP transl inh, BaF3 tox, Ba/F3 V617F tox) | IEC-6 cytotox cf 42
Cc1onc(-c2ccccc2Cl)c1C(=O)N1CCN(C)CC1	none (no result: APP transl inh, BaF3 tox, Ba/F3 V617F tox)
CCCC(=O)c1ccc(N2CCC(C)CC2)c(F)c1	none
Cc1noc(C)c1CSCC(=O)Oc1ccc(N(C)S(=O)(=O)c2ccc(Cl)cc2)cc1	none (no result: KLF5 inhibitor, APP transl inh, BaF3 tox, Ba/F3 V617F tox, IEC-6 tox)
NC(=O)c1oc2ccccc2c1NC(=O)c1ccc([N+](=O)[O-])o1	IEC-6 tox 100, aSyn 5UTR inh 100 (no result: APP transl inh, BaF3 tox, Ba/F3 V617F tox) | IEC-6 cytotox cf 57
CCn1c(=O)cc(OCC(=O)NCc2ccc(C)o2)c2ccccc21	IEC-6 tox 23 | IEC-6 cytotox cf inactive
O=C(Nc1ccncc1)C1CCCN(S(=O)(=O)c2cccc3cccnc23)C1 (stereo unspecified)	APP transl inh 76, BaF3 tox 70, Ba/F3 V617F tox 85, IEC-6 tox 56 | IEC-6 cytotox cf 46
CCC(=O)N1C(=O)C2(Nc3ccccc3N2)c2ccccc21	none
CCNCC(=O)N1c2ccccc2CCc2ccc(NC(=O)OC(C)C)cc21	none (no result: APP transl inh, BaF3 tox, Ba/F3 V617F tox)
COC(=O)C(NC(=O)c1ccco1)(Nc1cc(C)ccn1)C(F)(F)F (stereo unspecified)	IEC-6 tox 52 | IEC-6 cytotox cf inactive
C#CC[N+]1(CC#Cc2ccccc2)CCOCC1	none
Cc1ccccc1C(=O)NNC(=O)CSc1nnc(-c2ccncc2)n1-c1ccccc1	none
CC(=O)Nc1ccc(NC(=O)N(c2ccccc2)c2ccccc2)cc1	none (no result: APP transl inh, BaF3 tox, Ba/F3 V617F tox)
Cc1ccccc1NC(=O)C(=O)c1cn(C)c2ccccc12	none
C=CCOc1ccc(/C=N/NC(=O)CN2CCCCC2)cc1OC	none (no result: APP transl inh, BaF3 tox, Ba/F3 V617F tox)
CCOC(=O)N/N=C/c1ccc(N(CC)CC)cc1O	none
Cn1cc([N+](=O)[O-])c(C(=O)Nc2sc3c(c2C#N)CCC3)n1	IEC-6 tox 92, aSyn 5UTR inh 64 (no result: APP transl inh, BaF3 tox, Ba/F3 V617F tox) | IEC-6 cytotox cf 29
O=C(CCN1N=C(c2ccccc2)CCC1=O)NCC1CCCO1 (stereo unspecified)	none (no result: APP transl inh, BaF3 tox, Ba/F3 V617F tox)
CC(C)C[C@H](N)c1nnc(S(=O)(=O)Cc2cccc(F)c2)o1	none
Cc1ccc(NC(=O)C2c3ccccc3Oc3ccccc32)nc1	IEC-6 tox 46 | IEC-6 cytotox cf 41
CCc1ccc(CNC(=O)Cc2ccc(NC(=O)C3=C(C)OCCS3)cc2)cc1	IEC-6 tox 78, aSyn 5UTR inh 66 (no result: APP transl inh, BaF3 tox, Ba/F3 V617F tox) | IEC-6 cytotox cf 53
COC(=O)C1=C(NC(C)=O)CCS1	IEC-6 tox 23 | IEC-6 cytotox cf inactive
O=C(OCC(=O)N1CCCC1=O)c1nc(Cl)c(Cl)c(Cl)c1Cl	IEC-6 tox 42 (no result: APP transl inh, BaF3 tox, Ba/F3 V617F tox) | IEC-6 cytotox cf inactive
CCOC(=O)Cn1nc(C)cc1NC(=O)c1cccnc1	none
C/C(=N\NC(=O)Cc1ccc(Cl)cc1)c1ccccc1O	IEC-6 tox 28 (no result: APP transl inh, BaF3 tox, Ba/F3 V617F tox) | IEC-6 cytotox cf 29
O=C1/C(=C\c2ccncc2)CCc2ccccc21	none (no result: KLF5 inhibitor, APP transl inh, BaF3 tox, Ba/F3 V617F tox, IEC-6 tox)
COc1ccc(C(NC(C)=O)c2cc(Cl)c3cccnc3c2O)cc1 (stereo unspecified)	KLF5 inhibitor 75, IEC-6 tox 54, aSyn 5UTR inh 76 (no result: APP transl inh, BaF3 tox, Ba/F3 V617F tox) | IEC-6 cytotox cf 56
COc1cccc(NC(=S)Nc2cccc3ccccc23)c1	IEC-6 tox 36 (no result: APP transl inh, BaF3 tox, Ba/F3 V617F tox) | IEC-6 cytotox cf inactive
O=C(c1ccccc1)c1cc([N+](=O)[O-])ccc1N1CCCC1	none
CC1(C)N=C(N)N=C(N)N1c1ccc(Oc2ccc(Cl)cc2)c(Cl)c1	IEC-6 tox 55, aSyn 5UTR inh 85 (no result: APP transl inh, BaF3 tox, Ba/F3 V617F tox) | IEC-6 cytotox cf 33
C/C(=N\NC(=O)c1nnn(-c2nonc2N)c1CN(C)c1ccccc1)c1ccccc1O	IEC-6 tox 51 (no result: APP transl inh, BaF3 tox, Ba/F3 V617F tox) | IEC-6 cytotox cf 50
CC(=O)Nc1ccc(NC2=C/C(=N/S(=O)(=O)c3cccs3)c3ccccc3C2=O)cc1	IEC-6 tox 43, aSyn 5UTR inh 83 | IEC-6 cytotox cf inactive
Cc1[nH]c2ccc(C(=O)NCc3ccccn3)cc2c1C	none (no result: APP transl inh, BaF3 tox, Ba/F3 V617F tox)
Cc1ccc(-c2cc(C(=O)N/N=C/c3c[nH]c4ccccc34)[nH]n2)cc1	APP transl inh 76, BaF3 tox 58, Ba/F3 V617F tox 57, IEC-6 tox 43, aSyn 5UTR inh 78 | IEC-6 cytotox cf 52
CC(=O)Nc1ccc(C(=O)Nc2nc(-c3ccccn3)cs2)cc1	none
CC(=O)N1CC(C)Oc2ccc(S(=O)(=O)Nc3ccc(Cl)cn3)cc21 (stereo unspecified)	none (no result: APP transl inh, BaF3 tox, Ba/F3 V617F tox)
O=C(CCn1c(=S)oc2ccccc21)NC1CCCCCC1	none (no result: APP transl inh)
Clc1ccc(CSc2nncn2-c2ccc3c(c2)OCCO3)cc1	IEC-6 tox 32, aSyn 5UTR inh 66 (no result: APP transl inh) | IEC-6 cytotox cf 31
CCn1c(C)nnc1SCC(=O)Nc1ccc(Cl)cc1	none (no result: APP transl inh, BaF3 tox, Ba/F3 V617F tox)
CCCCC#Cc1ccc2c(c1)COc1c3ccccc3nn1-2	none (no result: KLF5 inhibitor, APP transl inh, BaF3 tox, Ba/F3 V617F tox, IEC-6 tox)
Cc1ccc(O)c(NC(=O)C2CCCN2C(=O)OCc2ccccc2)c1 (stereo unspecified)	none (no result: APP transl inh, BaF3 tox, Ba/F3 V617F tox)

Screening results as filed in PubChem.
